# Results from ChEMBL document CHEMBL4513216, “Probing the Open Global Health Chemical Diversity Library for Multistage-Active Starting Points for Next-Generation Antimalarials” (ACS Infect Dis, 2020).
# The campaign covered roughly 65,000 compounds. About 2,100 (3.2%) showed an effect of 50% or more. The median lay at about -52%. Many of the other results were omitted from the sample, so strong results are more common in it than they were.
# System: Plasmodium falciparum
# Test: Screen against P. falciparum Asexual Blood Stage (ABS), at 5uM
# Format: functional, Dd2
# Conditions: tested at 5 uM
row,Structure (SMILES),INHIBITION [%]
1,CO[C@@H]1CCN(S(=O)(=O)c2cccnc2)[C@@H]2CN(CC3CC3)C[C@@H]21,-23.6
2,O=C(c1cccc(F)c1)N1C[C@H]2CN(Cc3ccccn3)C[C@H]2C1,0.82
3,COc1ncccc1CN1CC[C@H]2O[C@@H](c3nnc(C)o3)CC[C@H]21,-71.9
4,c1ccc2c(c1)CCC21CN(CCc2ccncc2)CCO1 (stereo unspecified),-30.5
5,CC(C)CNC(=O)[C@H]1C[C@H]2CN(Cc3cccnc3)C[C@@H]1O2,-30.9
6,Cc1cccnc1CC(C)NC1Cc2ccccc2C1 (stereo unspecified),89.2
7,Fc1cnc(N2CCO[C@H]3CN(CC4CCCC4)C[C@H]32)nc1,25.4
8,CC(C)N1CCCCC1c1nc(N(C)C)ncc1I (stereo unspecified),72
9,Cc1c(Cl)c(C(=O)N2CC(c3cccnc3)C2)nn1C,-53.6
10,c1cncc(O[C@H]2CC[C@H]3[C@H]2OCCN3C2CCCC2)c1,-36.8
11,CN(C)C[C@@H]1CN(C2CCN(c3ccc(Cl)cc3)CC2)C[C@@H]1CO,88.5
12,Cc1nc(CN2C[C@@H]3OCCN(c4ncc(F)cn4)[C@@H]3C2)cs1,52
13,CN(C)C(=O)CN1CCO[C@H]2CN(c3ccccn3)C[C@H]21,-57.3
14,Cc1noc(C)c1CN1C[C@H](OCC(=O)N(C)C)[C@H]2COC[C@H]21,-85.8
15,O=C(Cc1ccc(F)cc1)N1C[C@H]2CCN[C@H]2C1,7.59
16,COc1ccc(NC(=O)Cn2nc(C)c(C(C)=O)c2C)cc1,89.7
17,O=C(N1CCOCC1)[C@@]12CCO[C@@H]1CCN(Cc1ccncc1)C2,-39.7
18,COCCN(Cc1ccccc1Cl)c1nc(CCN)nc2ccccc12,89.5
19,CN1CCN(Cc2ccncc2)Cc2cccnc21,-190
20,O=C(c1ccc(F)c(F)c1)N1C[C@H]2CNC[C@H]2C1,-51.2
21,c1ccc(Oc2cccc(OC34CCCN(CC3)C4)c2)cc1 (stereo unspecified),76.9
22,O=C(N[C@H]1COC[C@@H]1N1CCCC1)c1csc(Cc2ccccc2)n1,-21.2
23,Cc1nc(NCC2CC2)nc2c1COCC21CCN(C)C1 (stereo unspecified),-73.6
24,Oc1cccc(CN2C[C@@H]3CC[C@H]2CN(Cc2cccnc2)C3)c1,-14.5
25,Cc1cc(CC(C)NC2CCN(CC(C)C)CC2)[nH]n1 (stereo unspecified),-57.2
26,Cc1ccc(O[C@@H]2C[C@H]3CN(c4ncc(F)cn4)CCN3C2)cc1,-98.8
